# The sample as a whole holds a higher share of the strongest signals than the screen did.
# B1: PNA (Arachis hypogaea), P02872 (protein)
# chain: MKPFCVFLTFFLLLAASSKKVDSAETVSFNFNSFSEGNPAINFQGDVTVLSNGNIQLTNLNKVNSVGRVLYAMPVRIWSSATGNVASFLTSFSFEMKDIKDYDPADGIIFFIAPEDTQIPAGSIGGGTLGVSDTKGAGHFVGVEFDTYSNSEYNDPPTDHVGIDVNSVDSVKTVPWNSVSGAVVKVTVIYDSSTKTLSVAVTNDNGDITTIAQVVDLKAKLPERVKFGFSASGSLGGRQIHLIRSWSFTSTLITTTRRSIDNNEKKIMNMASA
# What was measured:
# Assay in all cases: glycan array binding signal (z-score within array); higher = stronger binding
# Settings in all cases: glycan notation: IUPAC condensed, linker removed
# [1] = molecular target: Gal(b1-4)GlcNAc(b1-3)[Gal(b1-4)GlcNAc(b1-6)]Gal(b1-4)GlcNAc
# Method in brief: (§1)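 Columns mapping to the same glycan were averaged after glycan names were converted to IUPAC-condensed notation. The data come from 3228 arrays in the Consortium for Functional Glycomics database, limited to those with an available protein sequence. Binding is reported as a within-array Z-score averaged across arrays of one protein sequence and across linkers.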
# [2] = molecular target: Gal(b1-4)GlcNAc(b1-3)[Gal(b1-4)GlcNAc(b1-6)]Gal(b1-4)GlcNAc(b1-3)[Gal(b1-4)GlcNAc(b1-6)]Gal(b1-4)GlcNAc(b1-3)[Gal(b1-4)GlcNAc(b1-6)]Gal(b1-4)GlcNAc(b1-3)[Gal(b1-4)GlcNAc(b1-6)]Gal(b1-4)GlcNAc(b1-3)Gal(b1-4)Glc
# Method in brief: as §1
# [3] = molecular target: Gal(b1-4)GlcNAc(b1-6)[Gal(b1-3)]GalNAc
# Method in brief: as §1
# [4] = molecular target: Gal3S(b1-4)[Fuc(a1-3)]Glc
# Method in brief: as §1
# [5] = molecular target: Gal6S(b1-3)GlcNAc6S
# Method in brief: as §1
# [6] = molecular target: Gal6S(b1-4)Glc
# Method in brief: as §1
# [7] = molecular target: GalNAc(b1-3)Gal(a1-4)Gal(b1-4)GlcNAc
# Method in brief: as §1
# [8] = molecular target: GalNAc(b1-4)Gal3S(b1-4)Glc
# Method in brief: as §1
# [9] = molecular target: Glc(a1-2)Glc
# Method in brief: as §1
# [10] = molecular target: Glc(a1-6)Glc(a1-6)Glc(a1-6)Glc
# Method in brief: as §1
# [11] = molecular target: Glc(b1-4)Glc(b1-4)Glc(b1-4)Glc(b1-4)Glc(b1-4)Glc(b1-4)Glc(b1-4)Glc(b1-4)Glc
# Method in brief: as §1
# [12] = molecular target: Glc(b1-4)Glc(b1-4)Glc(b1-4)Glc(b1-4)Glc(b1-4)Glc(b1-4)Glc(b1-4)Glc(b1-4)Glc(b1-4)Glc
# Method in brief: as §1
# [13] = molecular target: Glc(b1-4)Glc(b1-4)Glc(b1-4)Glc(b1-4)Glc(b1-4)Glc(b1-4)Glc(b1-4)Glc(b1-4)Glc(b1-4)Glc(b1-4)Glc
# Method in brief: as §1
# [14] = molecular target: Glc(b1-4)Glc(b1-4)Glc(b1-4)Glc(b1-4)Glc(b1-4)Glc(b1-4)Glc(b1-4)Glc(b1-4)Glc(b1-4)Glc(b1-4)Glc(b1-4)Glc
# Method in brief: as §1
# [15] = molecular target: Glc(b1-4)Glc(b1-4)Glc(b1-4)Glc(b1-4)Glc(b1-4)Glc(b1-4)Glc(b1-4)Glc(b1-4)Glc(b1-4)Glc(b1-4)Glc(b1-4)Glc(b1-4)Glc
# Method in brief: as §1
# [16] = molecular target: GlcA(b1-3)Gal
# Method in brief: as §1
# [17] = molecular target: GlcA3S(b1-3)Gal(b1-4)GlcNAc(b1-2)Man
# Method in brief: as §1
# [18] = molecular target: GlcNAc(b1-2)Gal(b1-3)GalNAc
# Method in brief: as §1
# [19] = molecular target: GlcNAc(b1-2)Man(a1-3)[GlcNAc(b1-2)Man(a1-6)]Man(b1-4)GlcNAc(b1-4)GlcNAc
# Method in brief: as §1
# [20] = molecular target: GlcNAc(b1-3)Gal(b1-4)GlcNAc(b1-2)Man(a1-3)[GlcNAc(b1-3)Gal(b1-4)GlcNAc(b1-2)Man(a1-6)]Man(b1-4)GlcNAc(b1-4)GlcNAc
# Method in brief: as §1
# [21] = molecular target: GlcNAc(b1-3)Gal(b1-4)GlcNAc(b1-2)Man(a1-3)[GlcNAc(b1-3)Gal(b1-4)GlcNAc(b1-2)Man(a1-6)]Man(b1-4)GlcNAc(b1-4)[Fuc(a1-6)]GlcNAc
# Method in brief: as §1
# [22] = molecular target: GlcNAc(b1-3)Gal(b1-4)GlcNAc(b1-3)Gal(b1-4)GlcNAc(b1-3)Gal(b1-4)GlcNAc(b1-3)Gal(b1-4)GlcNAc(b1-2)[GlcNAc(b1-3)Gal(b1-4)GlcNAc(b1-3)Gal(b1-4)GlcNAc(b1-3)Gal(b1-4)GlcNAc(b1-3)Gal(b1-4)GlcNAc(b1-6)]Man(a1-6)[GlcNAc(b1-3)Gal(b1-4)GlcNAc(b1-3)Gal(b1-4)GlcNAc(b1-3)Gal(b1-4)GlcNAc(b1-3)Gal(b1-4)GlcNAc(b1-2)Man(a1-3)]Man(b1-4)GlcNAc(b1-4)[Fuc(a1-6)]GlcNAc
# Method in brief: as §1
# [23] = molecular target: GlcNAc(b1-3)Gal(b1-4)GlcNAc(b1-6)[Gal(b1-3)]GalNAc
# Method in brief: as §1
# [24] = molecular target: GlcNAc(b1-3)[GlcNAc(b1-6)]Gal
# Method in brief: as §1
# [25] = molecular target: GlcNAc(b1-3)[GlcNAc(b1-6)]Gal(b1-4)GlcNAc(b1-3)[GlcNAc(b1-6)]Gal(b1-4)GlcNAc(b1-3)Gal(b1-4)Glc
# Method in brief: as §1
# [26] = molecular target: GlcNAc(b1-4)GlcNAc
# Method in brief: as §1
# [27] = molecular target: GlcNAc(b1-4)GlcNAc(b1-4)GlcNAc(b1-4)GlcNAc
# Method in brief: as §1
# [28] = molecular target: HexA(a1-3)GalNAc4S(b1-4)GlcA(b1-3)GalNAc4S(b1-4)GlcA(b1-3)GalNAc4S(b1-4)GlcA(b1-3)GalNAc4S(b1-4)GlcA(b1-3)GalNAc4S(b1-4)GlcA(b1-3)GalNAc4S(b1-4)GlcA(b1-3)GalNAc4S
# Method in brief: as §1
# [29] = molecular target: Man(a1-2)Man(a1-6)[Man(a1-3)]Man(a1-6)[Man(a1-2)Man(a1-2)Man(a1-3)]Man(b1-4)GlcNAc(b1-4)GlcNAc
# Method in brief: as §1
# [30] = molecular target: Neu5Ac(a2-3)Gal
# Method in brief: as §1
# [31] = molecular target: Neu5Ac(a2-3)Gal(b1-3)GalNAc(b1-3)Gal(a1-4)Gal(b1-4)Glc
# Method in brief: as §1
# [32] = molecular target: Neu5Ac(a2-3)Gal(b1-3)GlcNAc(b1-2)Man(a1-3)[Neu5Ac(a2-3)Gal(b1-3)GlcNAc(b1-2)Man(a1-6)]Man(b1-4)GlcNAc(b1-4)GlcNAc
# Method in brief: as §1
# [33] = molecular target: Neu5Ac(a2-3)Gal(b1-3)[Neu5Ac(a2-3)Gal(b1-4)]GlcNAc
# Method in brief: as §1
# [34] = molecular target: Neu5Ac(a2-3)Gal(b1-3)[Neu5Ac(a2-6)]GalNAc
# Method in brief: as §1
# [35] = molecular target: Neu5Ac(a2-3)Gal(b1-4)GlcNAc(b1-2)Man(a1-3)[Neu5Ac(a2-3)Gal(b1-4)GlcNAc(b1-2)Man(a1-6)]Man(b1-4)GlcNAc(b1-4)GlcNAc
# Method in brief: as §1
# [36] = molecular target: Neu5Ac(a2-3)Gal(b1-4)GlcNAc(b1-2)Man(a1-3)[Neu5Ac(a2-3)Gal(b1-4)GlcNAc(b1-2)Man(a1-6)]Man(b1-4)GlcNAc(b1-4)[Fuc(a1-6)]GlcNAc
# Method in brief: as §1
# [37] = molecular target: Neu5Ac(a2-3)Gal(b1-4)[Fuc(a1-3)]GlcNAc6S
# Method in brief: as §1
# [38] = molecular target: Neu5Ac(a2-3)Gal(b1-4)[Qui(a1-3)]GlcNAc(b1-3)Gal
# Method in brief: as §1
# [39] = molecular target: Neu5Ac(a2-3)GalNBz(b1-4)GlcNAc
# Method in brief: as §1
# [40] = molecular target: Neu5Ac(a2-3)[GalNAc(b1-4)]Gal(b1-3)GalNAc(b1-4)[Neu5Ac(a2-3)]Gal(b1-4)Glc
# Method in brief: as §1
# [41] = molecular target: Neu5Ac(a2-3)[GalNAc(b1-4)]Gal(b1-4)GlcNAc
# Method in brief: as §1
# [42] = molecular target: Neu5Ac(a2-6)Gal(b1-4)GlcNAc(b1-2)Man(a1-3)[Neu5Ac(a2-6)Gal(b1-4)GlcNAc(b1-2)Man(a1-6)]Man(b1-4)GlcNAc(b1-4)[Fuc(a1-6)]GlcNAc
# Method in brief: as §1
# [43] = molecular target: Neu5Ac(a2-6)Gal(b1-4)GlcNAc(b1-3)[Neu5Ac(a2-6)Gal(b1-4)GlcNAc(b1-6)]Gal(b1-4)Glc
# Method in brief: as §1
# [44] = molecular target: Neu5Ac(b2-3)Gal(b1-4)Glc
# Method in brief: as §1
# [45] = molecular target: Neu5Ac9Ac(a2-3)Gal(b1-4)GlcNAc
# Method in brief: as §1
# [46] = molecular target: Neu5Ac9Ac(a2-3)Gal(b1-4)[Fuc(a1-3)]GlcNAc
# Method in brief: as §1
# [47] = molecular target: Neu5Gc(a2-6)GalNAc
# Method in brief: as §1
# [48] = molecular target: Xyl(b1-4)Xyl(b1-4)Xyl(b1-4)Xyl(b1-4)Xyl(b1-4)Xyl
# Method in brief: as §1
binder,measurement,setting,value
B1,glycan array binding signal (z-score),[1],-0.153
same,glycan array binding signal (z-score),[2],4.16
same,glycan array binding signal (z-score),[3],5.42
same,glycan array binding signal (z-score),[4],-0.222
same,glycan array binding signal (z-score),[5],-0.244
same,glycan array binding signal (z-score),[6],-0.174
same,glycan array binding signal (z-score),[7],-0.197
same,glycan array binding signal (z-score),[8],-0.195
same,glycan array binding signal (z-score),[9],-0.195
same,glycan array binding signal (z-score),[10],-0.136
same,glycan array binding signal (z-score),[11],0.924
same,glycan array binding signal (z-score),[12],1.4
same,glycan array binding signal (z-score),[13],2.88
same,glycan array binding signal (z-score),[14],1.98
same,glycan array binding signal (z-score),[15],2.23
same,glycan array binding signal (z-score),[16],-0.167
same,glycan array binding signal (z-score),[17],-0.368
same,glycan array binding signal (z-score),[18],-0.177
same,glycan array binding signal (z-score),[19],-0.143
same,glycan array binding signal (z-score),[20],0.227
same,glycan array binding signal (z-score),[21],0.22
same,glycan array binding signal (z-score),[22],1.96
same,glycan array binding signal (z-score),[23],5.04
same,glycan array binding signal (z-score),[24],-0.195
same,glycan array binding signal (z-score),[25],2.02
same,glycan array binding signal (z-score),[26],-0.113
same,glycan array binding signal (z-score),[27],-0.195
same,glycan array binding signal (z-score),[28],-0.195
same,glycan array binding signal (z-score),[29],-0.178
same,glycan array binding signal (z-score),[30],-0.171
same,glycan array binding signal (z-score),[31],-0.112
same,glycan array binding signal (z-score),[32],-0.061
same,glycan array binding signal (z-score),[33],-0.21
same,glycan array binding signal (z-score),[34],-0.176
same,glycan array binding signal (z-score),[35],-0.148
same,glycan array binding signal (z-score),[36],-0.306
same,glycan array binding signal (z-score),[37],-0.225
same,glycan array binding signal (z-score),[38],-0.195
same,glycan array binding signal (z-score),[39],-0.195
same,glycan array binding signal (z-score),[40],-0.195
same,glycan array binding signal (z-score),[41],-0.138
same,glycan array binding signal (z-score),[42],-0.21
same,glycan array binding signal (z-score),[43],-0.195
same,glycan array binding signal (z-score),[44],-0.195
same,glycan array binding signal (z-score),[45],-0.073
same,glycan array binding signal (z-score),[46],-0.195
same,glycan array binding signal (z-score),[47],-0.162
same,glycan array binding signal (z-score),[48],-0.195

# — the supplement of paper PMC8728848
